From the supplement of paper PMC11417369
Over roughly 25,000 sequences, “ln(normalized median fluorescence intensity)” has its median near 9.3; the highest 2% begin near 10. The sample holds the highest values, similar sequences and a random draw of the others, so the mix is not that of the screen.

tested on: PF3D7_0420300 AP2 domain 1 (GST-tagged); experiment: gcPBM binding intensity (ln(normalized median fluorescence intensity)); higher = stronger DNA binding
How it was run: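 Each value is the highest Masliner-normalised natural-log median intensity across replicate spots of either orientation of a probe. The probes were primer-extended double-stranded 36-bp intergenic genomic sequences on an Agilent 4 × 180k array, alongside negative controls, exposed for 1 h to GST-tagged P. falciparum DNA-binding domains expressed in E. coli. Bound protein was picked up with Alexa488 anti-GST antibody and scanned at 488 nm.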

Row | Sequence | gcPBM binding intensity (ln)
1 | ATAGTAATAGAATGATTGCACTTAAATTTTCCCTCT | 9.19
2 | AAAAATTATAGAAAAGTGCAATACATGTTACACCAT | 9.28
3 | ATAAAAAGGAAACACACACACACACCCATATATATA [CACACA_site904] | 10.2
4 | TACACCCATAGACACACACACACGCATAAAAAAAAA [CACACA_site8428] | 9.93
5 | CTAAAATACGAACACACACACACATATAAATAAATA [CACACA_site7872] | 10.3
6 | TATATTTAGTAAAAAGGTACCATTCTTATTTATATT [CACACA_negctrl_site1165] | 9.13
7 | TATGTACAAATATGTACACACACACCGATATATATA [CACACA_site4487] | 9.96
8 | ATTTAATTTTTTTTTAAACACACATTTTTTTATTTA [CACACA_site8880] | 9.36
9 | ATATATTTTATTCCTATATATATATATATATATATA [GTGCAC_negctrl_site556] | 9.27
10 | ATTATAAATAAAATATGTACATATGTATAAATACAT [XGTACX_site4002] | 9.21
11 | TGGAGGTCAGTTCACAGTACCCAGAAACTCTACGAG [XGTACX_site2007] | 8.76
12 | AAAAAAAAATATATAAACACACATATTTATATACAC [GTGCAC_negctrl_site545] | 9.61
13 | AATAGTAAAAGATATACACACACCAAAAAATAGAAT [CACACA_site2289] | 10.3
14 | AAAAAACAGACATACACACACACACCCATATATATA [CACACA_site3392] | 10.2
15 | TTTTATAATTTATCTAAAAAAAAATAAAATAAAATG [TGCATGCA_negctrl_site429] | 8.67
16 | ATTATAAACCATAATTAACACACAAAATAAGTTACA [CACACA_site9057] | 9.75
17 | TACACCCACCAACACACACACACACCCAAAAAAAAA [CACACA_site498] | 10.1
18 | AAAAAAAAAAAAAACACACACACACCCACATATACA [CACACA_site2663] | 10.1
19 | CACAGACACCCATACACACACATACCCATATATATA [CACACA_site5023] | 10
20 | TATACATATACATATACACACACACCCATAAATAAA [CACACA_site8372] | 9.99
21 | AAAAAAAACGGACACACACACATAAATATATATAAA [CACACA_site4260] | 10.3
22 | AGTATACATATATATACACACATATATATATATATA [CACACA_site300] | 9.42

Row | Sequence | gcPBM binding intensity (ln)
23 | ATATATATATATATATGTACACATATATATACTCAC [XGTACX_site8043] | 9.37
24 | AAAAAAAAAAAAAACATACACACAAATATATACATA [CACACA_site4010] | 9.67
25 | AAAAAAAAAAAAAACACACACACACCCAAATATATA [CACACA_site1169] | 10.1
26 | TTAAACTTGAGACACACACACACACGGATATAAAAA [CACACA_site6495] | 10.2
27 | ATTTGGCATAGACACACACACACACGCACGCACATA [CACACA_site6424] | 10.4
28 | GTAAGAAACAGACACACACACATATATATATATATA [CACACA_site794] | 9.79
29 | AAACCTACATAACATACACACGCATATATATAATTT [CACACA_site8923] | 9.69
30 | ATTTTTTTCATAGACACACACAATATATCTGTTTCC [CACACA_site3023] | 9.83
31 | ATTAAATACATTAACACACACACAAATATATACATA [CACACA_site2881] | 10.1
32 | TACATACACGGACACACACACATATATATATATATA [CACACA_site5883] | 9.95
33 | ATTATAACACCTCCCCCCCTTTTTTTATGAAGACCA [CACACA_negctrl_site1043] | 10.4
34 | ACAAAAAAAAAAAAAAAAAGAAGAATATATCTATAT [CACACA_negctrl_site759] | 9.16
35 | TATATATATATATATACACACACACTAATAAAAAAA [CACACA_site8426] | 10
36 | TATATAAAGAAACACACACACACCTTATAATTATTA [CACACA_site4062] | 10
37 | CACGCGCACCAACACACACACACACCCATATATATA [CACACA_site2204] | 10.3
38 | TATGTACACCCATATACACACCTCTATAATATATAT [CACACA_site4563] | 9.67
39 | ATTTTTTTTTTTTTTTTGGGGGGGTATACTTTTAAA [CACACA_negctrl_site1020] | 10.8
40 | TATATACAAAAAATATGTACATATATATATATATAT [XGTACX_site3497] | 9.21
41 | TTAAGATAGCAAATATGTACACATTTGTAAAATAAA [XGTACX_site4837] | 9.25
42 | TGTAGTCTGGAGAAAAGTACATAGTATCTGGTAACA [XGTACX_site4940] | 9.2
43 | AATACACCCAGACACACACACAAAAAAAAAAAAAAA [CACACA_site513] | 9.51
44 | TATAAACACCCATATAAACACACATACATACATACA [CACACA_site8791] | 9.58

Row | Sequence | gcPBM binding intensity (ln)
45 | TACAGACAGAAATGCACACACATATTTATATTTATA [CACACA_site7139] | 9.75
46 | TATATATATATACATACATGCATATATATATATATA [TGCATGCA_site513] | 9
47 | CATACATACAGACACACACACATATATATATATATA [CACACA_site2920] | 9.91
48 | TTCAAAGACACAATCACACACATACATAAATATACA [CACACA_site687] | 9.84
49 | CAAAAAATTCAACACACACACACACCGATAAATAAA [CACACA_site8330] | 10.2
50 | ATATATATATATAACACACGCAAAAAAATTAAATAA [CACACA_site1400] | 9.69
51 | AAGAAATATTTATACACACACACAAACATATAAATA [CACACA_site6981] | 10.2
52 | TGTCATGATACATACACACACATACCCATACCCATA [CACACA_site5211] | 9.88
53 | CAATATAAAAAACACACACACAAACATATATTTATA [CACACA_site3703] | 10.1
54 | CCAAAATACATTAAACGTACATGTCCTAATAAGATA [XGTACX_site21] | 9.15
55 | ATTACATTTTTGTTTTGTACATATATTTTATAAACA [XGTACX_site494] | 9.34
56 | AAATATTTTATACTTGCACACAAAATATATTAAAAT [CACACA_site8606] | 9.32
57 | ATGTATATGCAAACATGTACATATATAAACATATAT [XGTACX_site4159] | 9.16
58 | TAGTATAATATGAACACACACACACGCACAAAAAAA [CACACA_site7035] | 10.1
59 | ATATAATTATATTCCATACACACATATATTTAAAGG [CACACA_site2958] | 9.42
60 | TTTATTAATAGACACACACACACACGCAAAATAAAA [CACACA_site6255] | 10.2
61 | TTGTTCCACAAAAATTTAGTCAAAAAAAAATAAAAA [TGCATGCA_negctrl_site546] | 8.79
62 | TATGTATAATTATTTTGTACTTATTAAATTTTTTTT [XGTACX_site5413] | 9.18
63 | ATATAATGATGGAAAAGAAAAGAAATAAAAAAAAAA [CACACA_negctrl_site1170] | 9.21
64 | AAGAGAAATGGGCACACACACACATATTATAGATAT [CACACA_site6828] | 10.2
65 | CACACGCACGAACACACACACATATAAATATAAATA [CACACA_site6299] | 9.92
